Screening data: PubChem, National Center for Advancing Translational Sciences (NCATS)
TRb-SRC2 inh: inhibitors of human thyroid hormone receptor beta-SRC2 interaction; P10828; TRbeta-SRC2 peptide binding, fluorescence polarization; receptor liganded with 1 µM T3; Potency, µM (top dose mostly 106 µM), without a hit: at the top dose activity change, negative = inhibition, usual class: inhibitors; hit rate 0.065% among 280,000;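 note: plate controls were bound peptide for no effect and peptide without receptor for full effect; nearly all actives have a fitted effect of over 50% in size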
Target sequence (P10828 whole entry, looked up): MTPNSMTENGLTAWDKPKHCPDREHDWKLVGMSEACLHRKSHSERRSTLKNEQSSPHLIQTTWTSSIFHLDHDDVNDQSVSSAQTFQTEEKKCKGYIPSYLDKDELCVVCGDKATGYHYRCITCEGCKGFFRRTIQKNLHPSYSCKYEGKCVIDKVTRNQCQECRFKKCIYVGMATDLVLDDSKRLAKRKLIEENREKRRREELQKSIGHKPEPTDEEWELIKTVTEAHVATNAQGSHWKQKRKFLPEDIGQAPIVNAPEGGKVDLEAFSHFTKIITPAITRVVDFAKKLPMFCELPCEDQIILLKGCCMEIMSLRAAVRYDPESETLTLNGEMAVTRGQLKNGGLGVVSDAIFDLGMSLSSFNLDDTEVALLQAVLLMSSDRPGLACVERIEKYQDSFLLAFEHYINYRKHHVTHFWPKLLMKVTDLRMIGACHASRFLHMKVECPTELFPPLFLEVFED
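Human TRb LBD (0.6 uM) plus Texas Red-labeled SRC2 peptide (20 nM), 1uM T3, 5% DMSO, 5 hr at ambient temperature. Decreased polarization (555/632 nm) flags inhibition; data normalized to free and bound peptide controls.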
Tau fluor counter: counter-screen for tau fibril formation inhibitors; tau K18 P301L Alexa594 fluorescence, heparin fibrillization; Potency, µM (series often up to 57.7 µM), without a hit: at the top dose activity change, negative = decrease; hit rate 0.93% among 280,000; AID 1463; note: nearly all actives have a fitted effect of over 55% in size
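Human tau K18 P301L (15 uM unlabeled, 0.24 uM Alexa 594-labeled) in 100 mM sodium acetate pH 7 with 20 uM heparin, 6 hr at 37 C. ThT 30 uM added, 1 hr ambient; Alexa 594 FP and total fluorescence read at 555/632 nm.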
TR SRC2 fluor cs: counter-screen for TRb-SRC2 inhibitors: fluorescence interference. hit rate 0.29% among 280,000. AID 1479. TRb/SRC2 Texas Red total fluorescence interference. Potency, µM (doses to about 106 µM), without a hit: at the top dose fluorescence change, negative = quenching; active = well fitted curve in either direction with a large enough effect; inconclusive = small, poorly fitted or top-dose-only effect
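Flags fluorescent or light-absorbing compounds by total fluorescence, S + 2P, at 555 nm excitation and 632 nm emission. Mixture: 20 nM Texas Red SRC2 peptide, 0.6 uM human TRb LBD, 1 uM T3, 5% DMSO; compound exposure 5 h at ambient temperature.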
Tau fibril ThT: tau fibrillization inhibition (ThT binding); recombinant tau K18 P301L (four-repeat tau fragment), heparin-induced fibrillization, ThT fluorescence; Potency, µM (series often up to 57.4 µM), for the others: at the top dose activity, negative = inhibition, usual class: inhibitors; hit rate 2.1% among 270,000; AID 1460; note: nearly all actives have a fitted effect of over 55% in size
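Recombinant human tau K18 fragment […] carrying P301L, 15 uM unlabeled plus 0.24 uM Alexa 594-labeled, was fibrillized with 20 uM heparin in 100 mM sodium acetate pH 7 for 6 hr at 37 C; 30 uM ThT fluorescence read after 1 hr.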
Tau fibril FP: inhibitors of human tau fibril formation. Potency, µM (top dose mostly 57.7 µM), for inactives: at the top dose activity, negative = inhibition, actives largely listed as inhibitors. K18 P301L tau heparin fibrillization, Alexa594 FP, 6 h. P10636. hit rate 0.39% among 280,000; note: nearly all actives have a fitted effect of over 55% in size
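Compound effects on tau fibrillization are measured by Alexa 594 fluorescence polarization (ex 555, em 632 nm). K18 P301L tau is used at 15 uM with 0.24 uM labeled tracer, and 20 uM heparin induces aggregation over 6 hr at 37 C.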
* marks the source's active call; other numbers are inactive results; ? = inconclusive; . = no result given; [ ] = remark or other dose. Most compounds without a hit are left out; they make up all but 3.1% or so of the library. Unless noted, calls come from the whole dose curve; as a rule, active = well fitted curve in the direction sought with a large enough effect; inconclusive = small, poorly fitted or top-dose-only effect, or another doubt; inactive = no such curve, though single readings can be large; an effect the other way counts as inactive or inconclusive. Unless noted, % is set by controls: 0 for no effect and ±100 for the full control effect; potency is the fitted concentration of half-maximal effect.

SMILES	TRb-SRC2 inh	Tau fluor counter	TR SRC2 fluor cs	Tau fibril ThT	Tau fibril FP
Cc1[nH]c2ccccc2c1C(C#N)(C#N)C1C(=O)c2ccccc2C1=O	-1%	4.5µM*[quencher]	-4%	6.3µM*	?
NS(=O)(=O)c1ccc(NC(=O)COC(=O)c2cn(-c3ccccc3)nc2-c2ccc(F)cc2)cc1	-6%	?	1%	0%	13µM*
COc1ccc(CNC(=O)Cc2csc3nc(-c4ccc(F)cc4)cn23)cc1	1%	-11%	-4%	5%	-6%
CCOC(=O)c1ccc(NC(=O)CCCn2c(=O)c3cccn3c3ccccc32)cc1	0%	-10%	-15%	?	-2%
O=C1CCCC2=C1Sc1ccc(Cl)cc1N2	-1%	-15%	-4%	6.3µM*	15%
Nc1ccc(N2CCCCC2)cc1N1CCCCC1	0%	?	24%	?	?
O=C(N/N=C/c1cc(Cl)cc([N+](=O)[O-])c1O)c1ccccc1NS(=O)(=O)c1cccs1	-1%	-28%	-5%	11µM*	9%
CCc1cc2c(SCC(=O)c3ccccc3)ncnc2s1	9%	-11%	-1%	-2%	-6%
CCc1ccc(NC(=O)CSc2nccn2-c2cccc(C)c2C)cc1	3%	-22%	-3%	?	-6%
C[n+]1ccc(/C=N/Nc2nc(Cl)c(C#N)c(Cl)c2Cl)cc1	3%	11µM*[quencher]	-7%	13µM*	-5%
CCC(C)NC(=O)c1c(C)oc2nc(C)nc(N3CCOCC3)c12 (stereo not given)	-5%	8%	-2%	8%	-1%
COc1cc(/C=N/NC(=O)c2cc(-c3ccccc3)sc2N)cc(OC)c1OC	4%	13µM*[quencher]	-8%	.	?
Cc1nc2ncccn2c1-c1csc(Nc2ccccc2)n1	-6%	?	-1%	?	4%
CCOc1ccc(CNC(=O)c2cnc3sc(N4CCOCC4)nn3c2=O)cc1	4%	4%	1%	4%	8%
CCOC(=O)c1c(C(F)(F)C(F)(F)C(F)(F)C(F)(F)F)n[nH]c1C	10%	4%	-4%	1%	14µM*
O=C(N/N=C/c1ccc([N+](=O)[O-])o1)C(O)c1ccccc1 (stereo not given)	-1%	-7%	3%	.	0%
O=C(O)COc1cccc2c1CCC=C2CCO/N=C(\c1ccccc1)c1cccnc1	-1%	.	-10%	.	.
COc1ccccc1/C=C/c1nc(C#N)c(N2CCN(C)CC2)o1	0%	-30%	-7%	?	14%
CSc1nc2ccc(NS(=O)(=O)c3c(Cl)cccc3Cl)cc2s1	-12%	10µM*[quencher]	-2%	?	-3%
CCOC(=O)C1=C(C)N=C2c3ccccc3C(=O)C2C1c1ccc(Cl)cc1 (stereo not given)	-1%	7.9µM*[quencher]	-1%	?	1%
c1ccc2c(c1)SCc1c-2[nH]c2ccccc12	5%	.	-3%	.	.
C(=N\Nc1nc(N2CCCCC2)nc(N2CCCCC2)n1)/c1c[nH]c2ccccc12	3%	?	1%	?	5%
COc1ccc(Nc2nc(-c3c[nH]c4ccccc34)cs2)cc1	14%	13µM*[quencher]	27%	8.9µM*	?
O=C(Cn1ncn2c(cc3cc(F)ccc32)c1=O)NC1CCCCC1	6%	-2%	-3%	4%	-5%
O=C(/C=C/c1ccc2c(c1)OCO2)c1ccccn1	1%	-29%	2%	14µM*	-9%
OC(CNCCC1C=Nc2ccccc21)Cn1c2ccc(Cl)cc2c2cc(Cl)ccc21 (stereo not given)	-7%[53 µM]	3.2µM*[quencher]	-1%[53 µM]	?	?
COc1ccccc1NC(=O)C1=C(C)Nc2c(C(=O)Nc3ccc(F)cc3)cnn2C1c1cccc([N+](=O)[O-])c1 (stereo not given)	2%	?	-8%	-1%	-4%
O=C1N=C(O)CN1/N=C/c1ccc(-c2ccc([N+](=O)[O-])cc2)o1	2%	-5%	-3%	10µM*	0%
CC(C)c1ccc2cc(C(C)C)ccc2c1	-2%[201 µM]	.	3%[201 µM]	.	.
